Source: PubChem BioAssay AID1159580 (chemical genetic matrix, 2015)
Hit rate of the full screen: of about 5,500 compounds, about 2,000 (36%) were called active. Inconclusive results (about 18%) are left out. Cut-off read from the data, not from the text of the source: active = normalized growth mostly below about 0.91 (no sharp cut-off); inconclusive = no clear call, values can overlap the other calls; inactive = mostly above about 0.92. The list shows a part of the results.

Experiment: chemical genetic growth profiling, strain panel (AID 1159580);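 note: tested at 20 µM; growth read once vehicle control cultures reached saturation at 30 °C; 1 = growth at the plate median or of vehicle wells; lower values mean less growth of the strain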
Conditions: S. cerevisiae deletion strains, growth OD
[1] = locus YDL101C, strain DUN1, stronger effect = lower value
[2] = locus YHR030C, strain SLT2, stronger effect = lower value
[3] = locus YAL013W, strain DEP1, stronger effect = lower value
[4] = locus YBR229C, strain ROT2, stronger effect = lower value
[5] = locus YDL134C, strain PPH21, stronger effect = lower value
[6] = locus YDR150W, strain NUM1, stronger effect = lower value
[7] = locus YEL061C, strain CIN8, stronger effect = lower value
[8] = locus YGR078C, strain PAC10, stronger effect = lower value
[9] = locus YHR087W, strain rtc3, stronger effect = lower value
[10] = locus YJR043C, strain POL32, stronger effect = lower value
[11] = locus YJR075W, strain HOC1, stronger effect = lower value
[12] = locus YLR039C, strain RIC1, stronger effect = lower value
[13] = locus YLR058C, strain SHM2 (second series), stronger effect = lower value
[14] = locus YLR085C, strain ARP6, stronger effect = lower value
[15] = locus YLR262C, strain YPT6, stronger effect = lower value
[16] = locus YML094W, strain GIM5, stronger effect = lower value
[17] = locus YMR219W, strain ESC1, stronger effect = lower value
[18] = locus YMR263W, strain SAP30, stronger effect = lower value
[19] = locus YNL128W, strain TEP1, stronger effect = lower value
[20] = locus YNL153C, strain GIM3, stronger effect = lower value
[21] = locus YNL298W, strain CLA4 (second series), stronger effect = lower value
[22] = locus YNL322C, strain KRE1, stronger effect = lower value
[23] = locus YNR030W, strain Alg12, stronger effect = lower value
[24] = locus YPL055C, strain LGE1, stronger effect = lower value
[25] = locus YPL241C, strain CIN2, stronger effect = lower value
[26] = locus YPR135W, strain CTF4, stronger effect = lower value

Measured: normalized growth

COc1ccc(CC2CCC(=NOC(=O)c3ccc(C(C)(C)C)cc3)CC2)cc1 (stereo not drawn)
inactive: locus YAR019C, strain CDC15, stronger effect = lower value 0.991 | locus YBL105C, strain PKC1, stronger effect = lower value 1.01 | locus YBR135W, strain CKS1, stronger effect = lower value 0.988 | locus YBR136W, strain MEC1, stronger effect = lower value 0.985 | locus YBR160W, strain CDC28, stronger effect = lower value 0.993 | locus YDL017W, strain CDC7, stronger effect = lower value 0.982 | locus YDL028C, strain MPS1, stronger effect = lower value 0.984 | [1] 0.977 | locus YDL108W, strain KIN28, stronger effect = lower value 0.984 | locus YDL132W, strain cdc53, stronger effect = lower value 0.977 | locus YDL214C, strain PRR2, stronger effect = lower value 0.947 | locus YDR052C, strain DBF4, stronger effect = lower value 0.975 | locus YDR054C, strain cdc34, stronger effect = lower value 0.98 | locus YDR226W, strain ADK1, stronger effect = lower value 0.979 | locus YDR477W, strain SNF1, stronger effect = lower value 0.946 | locus YER123W, strain YCK3, stronger effect = lower value 0.927 | locus YER133W, strain GLC7, stronger effect = lower value 0.936 | locus YFL009W, strain cdc4, stronger effect = lower value 0.969 | locus YFL029C, strain CAK1, stronger effect = lower value 0.988 | locus YFR003C, strain YPI1, stronger effect = lower value 0.983 | locus YFR019W, strain FAB1, stronger effect = lower value 0.972 | locus YFR028C, strain CDC14, stronger effect = lower value 0.975 | locus YGR040W, strain KSS1, stronger effect = lower value 0.936 | locus YGR052W, strain FMP48, stronger effect = lower value 0.958 | locus YGR092W, strain DBF2, stronger effect = lower value 0.999 | locus YHR079C, strain IRE1, stronger effect = lower value 0.999 | locus YHR082C, strain KSP1, stronger effect = lower value 1.01 | locus YHR205W, strain SCH9, stronger effect = lower value 0.999 | locus YIL147C, strain SLN1, stronger effect = lower value 0.978 | locus YJL095W, strain BCK1, stronger effect = lower value 0.952 | locus YJL128C, strain PBS2, stronger effect = lower value 0.993 | locus YJL157C, strain FAR1, stronger effect = lower value 0.955 | locus YJR016C, strain ILV3, stronger effect = lower value 0.99 | locus YJR066W, strain TOR1 (second series), stronger effect = lower value 0.909 | locus YJR066W, strain TOR1, stronger effect = lower value 1.06 | locus YKL048C, strain ELM1, stronger effect = lower value 0.953 | locus YKL067W, strain YNK1, stronger effect = lower value 0.951 | locus YKL101W, strain HSL1, stronger effect = lower value 0.941 | locus YKL193C, strain SDS22, stronger effect = lower value 0.987 | locus YKL203C, strain TOR2, stronger effect = lower value 1.01 | locus YLR133W, strain CKI1, stronger effect = lower value 0.961 | locus YLR403W, strain SFP1, stronger effect = lower value 1.01 | locus YML070W, strain DAK1, stronger effect = lower value 0.93 | locus YMR001C, strain CDC5, stronger effect = lower value 0.986 | locus YMR205C, strain PFK2 (second series), stronger effect = lower value 0.959 | locus YMR277W, strain FCP1, stronger effect = lower value 0.976 | locus YNL006W, strain LST8, stronger effect = lower value 1 | locus YNL020C, strain ARK1, stronger effect = lower value 0.964 | locus YNL161W, strain CBK1, stronger effect = lower value 0.994 | locus YNL183C, strain NPR1, stronger effect = lower value 1.06 | locus YNL207W, strain RIO2, stronger effect = lower value 0.973 | locus YNL222W, strain SSU72, stronger effect = lower value 0.993 | locus YNL307C, strain MCK1 (second series), stronger effect = lower value 0.94 | locus YOL078W, strain AVO1, stronger effect = lower value 0.988 | locus YOL136C, strain PFK27, stronger effect = lower value 0.956 | locus YOR061W, strain CKA2, stronger effect = lower value 0.963 | locus YOR119C, strain RIO1, stronger effect = lower value 1.02 | locus YOR231W, strain MKK1, stronger effect = lower value 0.975 | locus YOR329C, strain SCD5, stronger effect = lower value 0.998 | locus YPL031C, strain PHO85, stronger effect = lower value 0.937 | locus YPL153C, strain RAD53, stronger effect = lower value 0.924 | locus YPL204W, strain HRR25, stronger effect = lower value 0.916 | locus YPL209C, strain IPL1, stronger effect = lower value 0.988 | locus YPL256C, strain CLN2, stronger effect = lower value 0.881 | locus YPR025C, strain CCL1, stronger effect = lower value 0.999 | locus YPR106W, strain ISR1, stronger effect = lower value 0.986 | locus YPR111W, strain DBF20, stronger effect = lower value 0.98 | strain NNK1, stronger effect = lower value 0.977 | strain TSCII, stronger effect = lower value 0.978
active: [2] 0.828 | locus YLR113W, strain HOG1, stronger effect = lower value 0.844

COc1ccc2c(c1)CCCN2C(=O)NC(=O)c1c(F)cccc1Cl
inactive: [3] 1 | [4] 1.01 | [1] 1.04 | [5] 0.984 | [6] 1.07 | [7] 0.998 | [8] 1.02 | [2] 1.06 | [9] 0.95 | [10] 1.04 | [11] 0.997 | [12] 0.967 | [13] 0.975 | [14] 1 | [15] 0.925 | [16] 0.973 | [17] 0.997 | [18] 1.04 | [19] 1.01 | [20] 1.03 | [21] 1.03 | [22] 0.998 | [23] 1 | [24] 0.98 | [25] 1.02 | [26] 1.05

COc1ccc(OCC(N)=O)cc1
inactive: [3] 1.01 | [4] 1.02 | locus YCL061C, strain MRC1, stronger effect = lower value 1.01 | [1] 1.01 | [5] 1.01 | [6] 0.898 | [7] 1.03 | [8] 1.01 | locus YGR229C, strain SMI1, stronger effect = lower value 1.01 | [2] 1.07 | [9] 1.01 | locus YJL187C, strain SWE1, stronger effect = lower value 1.01 | [10] 1.02 | [11] 1.04 | [12] 1.02 | [13] 1.02 | [14] 1.05 | [15] 1.04 | [16] 1.02 | [17] 1.01 | [18] 0.996 | locus YMR307W, strain GAS1, stronger effect = lower value 1.07 | [19] 1.01 | [20] 1.01 | [21] 1.03 | [22] 1.03 | [23] 1.02 | locus YOL006C, strain TOP1, stronger effect = lower value 1.01 | [24] 1.01 | [25] 1.02 | [26] 1.04
